Compounds with a hit are over-represented: about 4.8% of the library has one in this group of screens.
DAX1 inh-1: inhibitors of DAX1 repression of SF-1 activated StAR promoter; 370,000 tested, 1.1% active; inhibition, % at 6.8 µM; HEK293T StAR-luciferase reporter, SF-1/DAX-1 repression relief;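 active means inhibition above the mean over all tested compounds plus 3 SD, cut at about 3.6% in these data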;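 further: 0% = DAX-1 cells with DMSO and 100% = cells lacking DAX-1 with DMSO; higher inhibition means more luminescence from relief of DAX-1 repression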
hgDAF12 agonist: hgDAF-12 agonism, primary luciferase screen; HEK293 GAL4-hgDAF12 UAS-luciferase reporter, agonist luminescence; normalized to butyrate control; activation, % at 6.8 µM; 370,000 tested, 1.8% active;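 active means activation above a cutoff set at the mean of all screened compounds plus 3 SD, cut at about 10% in these data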;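 further: 0% = DMSO wells and 100% = sodium butyrate wells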
hcDAF12 agonist: activates DAF-12 receptor from parasite H. contortus; HEK293 hcDAF-12 lit1-tk-luc reporter, luminescence; 0% DMSO, 100% Δ7-dafachronic acid; activation, % at 6.8 µM; 370,000 tested, 1.4% active; AID 652067;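 active means activation above the mean of all tested compounds plus 3 SD, cut at about 5.5% in these data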;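 further: 100% = response to 3 µM Δ7-dafachronic acid high control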
DAX1 inh-2: NR0B1 (DAX1) inhibition. AID 504766. inhibition, % at 6.75 µM. P51843. 340,000 tested, 0.99% active. HEK293 Gal4-DAX1 luciferase reporter, luminescence;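 active means inhibition above the mean over all tested compounds plus 3 SD, cut at about 4.2% in these data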;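 further: 0% = DAX1-transfected cells with DMSO and 100% = empty-vector control cells with DMSO; inhibition shows as a rise in luminescence from relieved DAX1 repression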
Target sequence (P51843 207-470 limits assumed): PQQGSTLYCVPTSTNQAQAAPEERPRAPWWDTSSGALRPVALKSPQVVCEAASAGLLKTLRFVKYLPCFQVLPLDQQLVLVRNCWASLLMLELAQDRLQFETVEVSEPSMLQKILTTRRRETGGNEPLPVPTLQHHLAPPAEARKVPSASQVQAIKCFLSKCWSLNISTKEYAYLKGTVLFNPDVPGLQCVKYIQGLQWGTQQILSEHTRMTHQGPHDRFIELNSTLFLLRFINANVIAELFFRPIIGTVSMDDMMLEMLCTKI
ssDAF-12 act: activators of S. stercoralis DAF-12 nuclear receptor | 370,000 tested, 1% active | HEK293 ssDAF-12/GRIP1 lit1-tk-luc reporter, luminescence; % of 3 µM dafachronic acid response | AID 652126 | activation, % at 6.8 µM;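 active means activation above the mean over all tested compounds plus 3 SD, cut at about 0.9% in these data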;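 further: 0% = DMSO-only wells and 100% = 3 µM delta7-dafachronic acid wells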
SMARCA2 act: activators of SMARCA2 function; MG213 cells, MMTV-luciferase reporter, dexamethasone, overnight; activation, % at 9.1 µM; 370,000 tested, 1% active; AID 652017; in the data active means activation above about 7.8%;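 further: 0% = vehicle wells and 100% = reference activator wells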
* marks the source's active call; other numbers are inactive results; . = no result given.

SMILES | DAX1 inh-1 | hgDAF12 agonist | hcDAF12 agonist | DAX1 inh-2 | ssDAF-12 act | SMARCA2 act
Oc1ccc(-c2nc3ccccn3c2NCc2ccco2)cc1 | 0 | 6 | 0 | 4.3* | 0 | -1
COc1cc(C2C(C(=O)c3ccc(C)o3)=C(O)C(=O)N2CCN2CCOCC2)ccc1OCCC(C)C (stereo not given) | 0 | 0 | -1 | 0 | -1 | -1
CC(C)Oc1ccc(CCc2n[nH]c(=S)n2-c2ccccc2)cc1 | -1 | 1 | -2 | 4.3* | 0 | 0
O=C(O)CSCC(=O)Nc1ccccn1 | 1 | 0 | -2 | 5.4* | -1 | -2
Cc1csc(NC(=O)CSc2nnc(-c3ccccc3)o2)n1 | 4.3* | 6 | 5.7* | 0 | 1 | 6
COc1ccc(-n2c(N)c(C(=O)NCc3ccco3)c3nc4ccccc4nc32)cc1OC | 0 | -2 | -2 | -1 | -1 | 8.4*
O=C(NCCc1c[nH]c2ccccc12)c1cccc(S(=O)(=O)Nc2ccccc2Cl)c1 | 0 | -5 | 6.0* | 0 | 1.1* | -5
COc1ccccc1/C=C/C=N/NC(=O)c1ccccn1 | 4.1* | 13* | 1 | 4 | 0 | 4
Clc1ccc2nc3ccccc3cc2c1 | 0 | 4 | 3 | 0 | 0 | 2
COCCCN1C(=O)[C@H](CC(=O)NCc2ccccc2)[C@]2(C(=O)OC)CCCCC=C12 | 2 | -1 | 3 | . | 0 | -6
COc1ccc(C2CC(=O)C(c3ccc(C(N)=O)cc3)=CN2Cc2ccccc2)cc1 (stereo not given) | 0 | -4 | -1 | . | -1 | -5
O=c1cc(N2CCN(c3cccc(C(F)(F)F)c3)CC2)[nH]c(=O)n1-c1ccccc1 | . | 4 | 0 | . | -1 | .
O=C(CN1CCC(NC(=O)C2CC2)CC1)Nc1cccc(F)c1 | 0 | 1 | 5 | 0 | 0.9* | -5
COc1cc2c(cc1NC(=O)CSc1nnc(COc3ccccc3)n1Cc1ccco1)oc1ccccc12 | 0 | 4 | 0 | . | 0 | -1
O=C(O)CN=C(NS(=O)(=O)c1ccc(Cl)cc1)c1ccc(F)cc1 | 0 | 0 | 0 | 6.0* | -1 | -4
O=C(NCCc1ccccn1)c1ccc2c(c1)ncn2C1CCCCC1 | 0 | 3 | 1 | . | 0 | 0
CNC(=S)NNC(=O)c1sc2cc(C(F)(F)F)cnc2c1-c1cccnc1 | -1 | -5 | -1 | 0 | -1 | 0
COC(=O)[C@H](Cc1ccccc1)NC(=O)[C@H]1C[C@@]2(N3CCCC3)c3ccccc3N(C(=O)OC(C)(C)C)[C@H]2N1C(=O)OC(C)(C)C | 0 | -3 | 2 | . | -2 | 1
Cc1cc(C)c(S(=O)(=O)Nc2nnc(C)s2)c(C)c1 | 0 | 1 | -1 | 1 | -1 | 1
O=c1c2c(nc3n1CCCCC3)sc1c(O)c(Br)ccc12 | 4.4* | 6 | 4 | 2 | 0 | 3
O=C(C[n+]1cc(-c2ccc(Cl)cc2)n2c1CCC2)Nc1nc(-c2ccccc2)cs1 | 0 | 5 | 0 | 4.8* | 0 | -1
COc1cccc(NC(=O)c2ccc(OC(F)(F)F)cc2)c1 | 1 | 11* | 3 | 2 | 0 | 5
CCOC(=O)[C@@]12CCCC=C1N(CCc1ccc(Cl)cc1)C(=O)[C@H]2CC(=O)NCc1cccs1 | -1 | -3 | -2 | . | -1 | -2
O=C1C=CC(=Nc2ccc3c(c2)Cc2cc(F)ccc2-3)O1 | 3 | 13* | 4 | 0 | 1 | 1
C=CCNC(=O)c1cnn(-c2ccccc2)c1-c1ccccc1 | 0 | 0 | 0 | -1 | -1 | -2
SMILES | DAX1 inh-1 | hgDAF12 agonist | hcDAF12 agonist | DAX1 inh-2 | ssDAF-12 act | SMARCA2 act
O=C(Nc1ccc2[nH]ccc2c1)c1cccs1 | 2 | 11* | 2 | -1 | 0 | 8
O=C(COc1ccccc1)Nc1ccc(-c2nnc(-c3ccco3)o2)cc1 | 1 | 9 | 6.3* | 0 | 0 | 3
NC(N)=NC(=O)c1nc(Cl)c(N2CCCCCC2)nc1N | 3 | 13* | 0 | 0 | -1 | 5
O=C1N(CCCO)CCC12CCCCC2 | 0 | 0 | 0 | . | -1 | -4
COc1ccc(C#CCN(Cc2ccc(OC)cc2OC)C(N)=NC(=O)CCc2ccccc2)cc1 | -2 | 1 | -2 | . | -2 | -4
COc1cc(OC)cc(-c2nc(-c3ccc(Br)cc3)no2)c1 | 0 | 0 | 2 | 1 | -1 | 1
CC(C)C[C@H]1COc2cc(N3CCOCC3)ccc2S(=O)(=O)N1 | 0 | -3 | -1 | . | -1 | 3
Cc1nc2c(-c3ccc(Cl)cc3)cnn2c(N)c1-c1ccc(F)cc1 | -1 | -9 | -5 | 1 | -3 | -6
CCOc1ccccc1-c1ccc(C(=O)NCc2ccccc2)o1 | 0 | -2 | -1 | 7.3* | -1 | 1
O=C(O)c1[nH]c2ccccc2c1C=NCc1ccccc1Cl | 0 | -1 | 2 | 4.9* | 0 | -1
Cc1occc1C(=O)Nc1cccc(C(=O)NCc2ccccc2)c1 | -1 | -3 | -2 | -1 | -2 | -2
COc1ccc(C2CC(c3ccc(OC)c(OC)c3)=NN2S(C)(=O)=O)cc1 (stereo not given) | 2 | 13* | 4 | 4.6* | 0 | 3
CSc1nsc2nc(=O)c(/C=C3\C(C)=Nc4ccccc43)c(N)n12 | 1 | 6 | 5 | 2 | 0.9* | -2
C[C@H]1C2CC(OC(=O)Nc3cccc(C(F)(F)F)c3)C(C2)[C@H]2CCCCN21 (stereo not given in full) | 0 | -2 | 0 | . | -1 | -3
Nc1cccc(-c2nc3cc(S(=O)(=O)c4ccc5oc(-c6cccc(N)c6)nc5c4)ccc3o2)c1 | 0 | -2 | -1 | 0 | -2 | -1
COc1ccc(CCNC(=O)c2cnn(-c3ccccc3)c2N)cc1OC | -1 | -2 | -2 | . | -1 | 0
CCN(CC)C(=O)c1cc2sc3ccccc3c2s1 | 1 | 12* | 1 | 2 | -1 | 5
Cc1cccc(Nc2n[nH]c(=S)s2)c1C | 0 | 0 | 2 | 0 | -1 | -2
CC(C)(C)NC(=O)C(c1ccccc1)n1c(=O)c(-c2ccco2)nc2ccccc21 (stereo not given) | 2 | 0 | 0 | . | -1 | -2
Cc1cc(C(=O)O[C@H]2CCC[C@@]3(C(=O)N(Cc4ccccc4)c4ccccc43)[C@H]2NC(=O)CCc2ccccc2)no1 | -1 | 1 | -3 | . | -2 | -3
Cc1ccc(C(=O)N(C)[C@H]2C[C@H]3c4[nH]c5c(-c6ccccc6)cccc5c4CCN3C(=O)[C@H]2[C@H](C)O)cc1 | 0 | 3 | 1 | . | -1 | -5
COc1cccc(-c2cc(C(=O)NCc3cccs3)no2)c1 | 2 | 13* | 2 | 4 | 0 | 7
Cc1cccc(NC(=O)Nc2cc(C)cc(C)n2)c1 | 1 | 13* | 5 | -1 | 0 | 1

High-throughput results: PubChem BioAssay, The Scripps Research Institute Molecular Screening Center
